# Laboratory results taken from PubChem BioAssay (NCATS).
# Unmarked numbers belong to inactive results. Results filed as inconclusive are left out. Some of the results follow. A call without a number means that no potency is given here. Activity calls are given as the source filed them. Unless noted, calls come from the whole dose curve; as a rule, active = well fitted curve in the direction sought with a large enough effect; inconclusive = small, poorly fitted or top-dose-only effect, or another doubt; inactive = no such curve, though single readings can be large; an effect the other way counts as inactive or inconclusive.
# Assays:
# [1] = target: Tumor susceptibility gene 101 protein (Homo sapiens) (UniProt Q99816); test: qHTS Assay for Iinhibitors of HIV-1 Budding by Blocking the Interaction of PTAP/TSG101: Hit Validation (AID 651600); note: nearly all actives have a fitted effect of over 70% in size; note: potency is the fitted concentration of half-maximal effect
# Chain of Tumor susceptibility gene 101 protein (Homo sapiens) (Q99816 whole entry, looked up, the tested form may be a part): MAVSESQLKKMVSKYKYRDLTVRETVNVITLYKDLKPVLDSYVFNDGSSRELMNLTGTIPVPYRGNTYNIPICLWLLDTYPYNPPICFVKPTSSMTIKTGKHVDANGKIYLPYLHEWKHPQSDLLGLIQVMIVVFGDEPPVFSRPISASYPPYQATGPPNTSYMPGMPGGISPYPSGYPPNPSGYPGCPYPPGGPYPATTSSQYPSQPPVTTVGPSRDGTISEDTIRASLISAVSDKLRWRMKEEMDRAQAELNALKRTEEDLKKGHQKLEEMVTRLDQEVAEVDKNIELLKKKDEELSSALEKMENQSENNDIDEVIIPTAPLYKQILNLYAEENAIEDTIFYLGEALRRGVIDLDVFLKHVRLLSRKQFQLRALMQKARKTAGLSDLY
# In short: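 Fluorescence polarization binding assay: Tsg101 binding domain (10 uM final) pre-dispensed with compounds, then FITC-labeled PTAP-motif peptide (50 nM final) added; 20 min at r.t. in HEPES pH 7.5 buffer with NaCl, Tween 20, EDTA, TCEP.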
# [2] = target: Rap guanine nucleotide exchange factor 4 (Homo sapiens) (UniProt Q8WZA2); test: Confirmatory qHTS for agonist of cAMP-regulated guanine nucleotide exchange factor 4 (EPAC2) (AID 1645884);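 note: nucleotide exchange releases bodipy-GDP from Rap1 and this lowers its fluorescence; nearly all actives have a fitted effect of over 65% in size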; note: potency is the fitted concentration of half-maximal effect
# Chain of Rap guanine nucleotide exchange factor 4 (Homo sapiens) (Q8WZA2 whole entry, looked up): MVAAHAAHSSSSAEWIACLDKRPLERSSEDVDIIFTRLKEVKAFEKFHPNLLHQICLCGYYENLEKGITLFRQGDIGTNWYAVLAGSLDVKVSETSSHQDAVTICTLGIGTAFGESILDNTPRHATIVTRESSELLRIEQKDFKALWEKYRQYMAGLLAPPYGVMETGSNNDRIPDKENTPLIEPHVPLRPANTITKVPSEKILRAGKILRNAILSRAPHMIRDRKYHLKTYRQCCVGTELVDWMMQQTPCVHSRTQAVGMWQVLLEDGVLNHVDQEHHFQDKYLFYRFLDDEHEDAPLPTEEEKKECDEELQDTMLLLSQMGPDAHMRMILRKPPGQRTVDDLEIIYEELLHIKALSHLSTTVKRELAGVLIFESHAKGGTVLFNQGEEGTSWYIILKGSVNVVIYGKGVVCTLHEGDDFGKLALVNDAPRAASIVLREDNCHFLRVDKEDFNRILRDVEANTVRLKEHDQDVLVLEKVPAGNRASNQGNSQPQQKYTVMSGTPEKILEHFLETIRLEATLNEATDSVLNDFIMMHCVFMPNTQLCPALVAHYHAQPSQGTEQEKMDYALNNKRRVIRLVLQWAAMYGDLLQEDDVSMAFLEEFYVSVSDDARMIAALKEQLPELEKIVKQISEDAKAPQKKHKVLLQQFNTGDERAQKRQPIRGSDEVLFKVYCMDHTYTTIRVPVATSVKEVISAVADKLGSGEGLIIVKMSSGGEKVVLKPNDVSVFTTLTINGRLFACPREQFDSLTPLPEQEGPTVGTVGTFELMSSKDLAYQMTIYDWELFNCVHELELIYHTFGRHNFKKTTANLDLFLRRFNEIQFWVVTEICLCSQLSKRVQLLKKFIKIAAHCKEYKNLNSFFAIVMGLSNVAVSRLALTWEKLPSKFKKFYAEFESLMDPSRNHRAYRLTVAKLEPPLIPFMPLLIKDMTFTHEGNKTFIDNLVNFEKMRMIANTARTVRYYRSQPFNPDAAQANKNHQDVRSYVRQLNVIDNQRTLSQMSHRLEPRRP
# [3] = target: Rap guanine nucleotide exchange factor 4 (Homo sapiens) (UniProt Q8WZA2); test: Confirmatory qHTS for antagonist of cAMP-regulated guanine nucleotide exchange factor 4 (EPAC2) (AID 1645885); note: nearly all actives have a fitted effect of over 25% in size; note: potency is the fitted concentration of half-maximal effect
# [4] = target: Rap guanine nucleotide exchange factor 3 (Homo sapiens) (UniProt O95398); test: Counterscreen qHTS for antagonist of cAMP-regulated guanine nucleotide exchange factor 3 (EPAC1) (AID 1645888); note: potency is the fitted concentration of half-maximal effect;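 for activity change, negative = inhibition: fluorescence loss as bound BODIPY-GDP is released from Rap1B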
# Chain of Rap guanine nucleotide exchange factor 3 (Homo sapiens) (O95398 whole entry, looked up): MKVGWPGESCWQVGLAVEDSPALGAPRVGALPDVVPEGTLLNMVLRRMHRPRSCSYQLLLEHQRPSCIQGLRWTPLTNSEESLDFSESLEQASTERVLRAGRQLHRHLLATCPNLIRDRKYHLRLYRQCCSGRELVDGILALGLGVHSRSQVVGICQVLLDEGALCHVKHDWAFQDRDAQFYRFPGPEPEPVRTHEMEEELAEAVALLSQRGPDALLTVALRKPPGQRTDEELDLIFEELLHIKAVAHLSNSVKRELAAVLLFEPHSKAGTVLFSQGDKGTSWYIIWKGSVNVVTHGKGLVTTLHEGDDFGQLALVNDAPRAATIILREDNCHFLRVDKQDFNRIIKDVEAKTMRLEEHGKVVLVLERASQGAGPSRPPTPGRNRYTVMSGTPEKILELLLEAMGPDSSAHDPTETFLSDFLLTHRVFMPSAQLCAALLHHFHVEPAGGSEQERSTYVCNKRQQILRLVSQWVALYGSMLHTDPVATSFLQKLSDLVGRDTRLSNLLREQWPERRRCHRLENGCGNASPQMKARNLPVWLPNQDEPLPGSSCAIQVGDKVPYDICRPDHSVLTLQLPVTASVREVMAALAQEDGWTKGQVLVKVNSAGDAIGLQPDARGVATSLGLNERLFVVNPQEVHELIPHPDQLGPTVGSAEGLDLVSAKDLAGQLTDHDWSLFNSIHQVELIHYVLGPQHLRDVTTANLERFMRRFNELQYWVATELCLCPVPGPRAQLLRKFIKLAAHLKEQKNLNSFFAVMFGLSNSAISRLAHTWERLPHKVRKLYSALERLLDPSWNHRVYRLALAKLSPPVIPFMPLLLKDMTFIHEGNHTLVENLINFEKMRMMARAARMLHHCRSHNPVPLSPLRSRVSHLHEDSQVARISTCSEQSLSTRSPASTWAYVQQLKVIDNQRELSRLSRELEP
# In short: (§1)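 Measured: fluorescence of BODIPY-GDP bound to Rap1B, which falls as exchange proceeds. Conditions include 50 uM competing GDP, 5 and 30 min reads, and a later cAMP challenge for antagonist detection.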
# [5] = target: Cytochrome P450 1A2 (Homo sapiens) (UniProt P05177); test: p450-cyp1a2 (AID 410; calls by dose curve; note: potency is the fitted concentration of half-maximal effect)
# In short: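 Read-out is luminescence from luciferin produced by CYP1A2 demethylation of Luciferin-ME (100uM, at Km). Detection reagent stopped the 60 min NADPH-dependent reaction; signals were normalized to 57 uM furafylline.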
# [6] = target: Glucocorticoid receptor (Homo sapiens) (UniProt P04150); test: GR-GFP Redistribution (AID 450;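 active = compounds whose dose series gives a full or clear partial fitted curve of increased nuclear translocation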; note: potency is the fitted concentration of half-maximal effect); conditions: U2OS GR-GFP nuclear translocation, laser cytometry, 2 h
# Chain of Glucocorticoid receptor (Homo sapiens) (P04150 whole entry, looked up, the tested form may be a part): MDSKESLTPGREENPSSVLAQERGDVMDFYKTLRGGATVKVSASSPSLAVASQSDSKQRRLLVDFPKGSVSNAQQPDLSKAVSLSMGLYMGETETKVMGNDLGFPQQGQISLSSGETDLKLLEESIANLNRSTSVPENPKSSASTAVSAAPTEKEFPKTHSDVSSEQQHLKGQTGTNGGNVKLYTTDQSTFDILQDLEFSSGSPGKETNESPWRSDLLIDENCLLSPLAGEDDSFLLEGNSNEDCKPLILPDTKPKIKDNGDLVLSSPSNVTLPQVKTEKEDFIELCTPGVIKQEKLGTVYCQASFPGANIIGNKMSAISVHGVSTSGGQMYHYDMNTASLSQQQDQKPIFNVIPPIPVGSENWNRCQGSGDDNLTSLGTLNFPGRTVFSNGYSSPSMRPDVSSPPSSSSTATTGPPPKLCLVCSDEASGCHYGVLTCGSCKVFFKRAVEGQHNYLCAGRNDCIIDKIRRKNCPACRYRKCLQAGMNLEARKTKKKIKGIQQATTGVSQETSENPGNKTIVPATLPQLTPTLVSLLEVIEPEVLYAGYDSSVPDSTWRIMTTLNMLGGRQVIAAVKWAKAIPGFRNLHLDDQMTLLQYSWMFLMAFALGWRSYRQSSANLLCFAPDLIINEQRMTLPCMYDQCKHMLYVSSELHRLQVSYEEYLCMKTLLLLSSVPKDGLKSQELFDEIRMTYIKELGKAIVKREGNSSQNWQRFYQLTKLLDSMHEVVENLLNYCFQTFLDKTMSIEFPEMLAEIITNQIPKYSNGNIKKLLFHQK
# [7] = target: Glucocorticoid receptor (Homo sapiens) (UniProt P04150); test: GR-EFC Redistribution (AID 451; calls by dose curve; note: potency is the fitted concentration of half-maximal effect); conditions: CHO-K1 GR-EFC translocation, beta-gal luminescence, 2 h
# In short: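 CHO-K1 cells stably expressing nuclear-localized β-gal enzyme acceptor and GR fused C-terminally to the enzyme donor fragment; ligand-driven nuclear translocation restores β-gal by complementation. Compounds titrated up to 46 uM final, 2 h at 37 °C; luminescence read.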
# [8] = target: Mitogen-activated protein kinase 10 (Mus musculus) (UniProt Q61831); test: JNK3 AlphaScreen Assay (AID 530; active = well fitted curve in either direction with a large enough effect, not every such curve was filed as active;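 note: kinase came from lysate of stimulated human HepG2 cells; signal reports phosphorylation of biotinylated GST-cJun 1-79 at Ser73 with 10 µM ATP; series mostly up to about 57 µM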)
# In short: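 Biotinylated GST-cJun(1-79) served as substrate for JNK3 in HepG2 lysates stimulated with IL-1beta and TNF-alpha. ATP was 10 uM final, pH 7.6. Ser73 phosphorylation was quantified by AlphaScreen (680 nm excitation).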
# [9] = target: 3',5'-cyclic-AMP phosphodiesterase 4B (Homo sapiens) (UniProt Q07343); test: qHTS Assay for Inhibitors of PDE-IV (AID 607; active = well fitted activation curve with a large enough effect in the main read-out, with a control signal flat, not every such curve was filed as active)
# In short: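 ACTOne HEK293 cells carry a modified cAMP-gated CNG channel and express endogenous PDE4; plated 1000 cells/well, compounds up to 22.9 uM final. Membrane-potential dye fluorescence (ex 535/em 590) was read; parental cells received 10 uM forskolin + 100 uM RO 20-1724.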
# [10] = target: Cytochrome P450 2C9 (Homo sapiens) (UniProt P11712); test: qHTS Assay for Inhibitors and Substrates of Cytochrome P450 2C9 (AID 883); note: nearly all actives have a fitted effect of over 60% in size
# In short: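 Human CYP2C9 (10nM) hydroxylated Luciferin-H (100uM, at its KM) to luciferin in 25mM KPO4. Compound was preincubated 10 min at 37C, then NADPH regeneration started a 60 min reaction at 37C. Luminescence was read after detection reagent, normalized to 57uM sulphaphenazole.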
# [11] = target: Cytochrome P450 3A4 (Homo sapiens) (UniProt P08684); test: qHTS Assay for Activators of Cytochrome P450 3A4 (AID 885); note: nearly all actives have a fitted effect of over 65% in size
# Chain of Cytochrome P450 3A4 (Homo sapiens) (P08684 whole entry, looked up): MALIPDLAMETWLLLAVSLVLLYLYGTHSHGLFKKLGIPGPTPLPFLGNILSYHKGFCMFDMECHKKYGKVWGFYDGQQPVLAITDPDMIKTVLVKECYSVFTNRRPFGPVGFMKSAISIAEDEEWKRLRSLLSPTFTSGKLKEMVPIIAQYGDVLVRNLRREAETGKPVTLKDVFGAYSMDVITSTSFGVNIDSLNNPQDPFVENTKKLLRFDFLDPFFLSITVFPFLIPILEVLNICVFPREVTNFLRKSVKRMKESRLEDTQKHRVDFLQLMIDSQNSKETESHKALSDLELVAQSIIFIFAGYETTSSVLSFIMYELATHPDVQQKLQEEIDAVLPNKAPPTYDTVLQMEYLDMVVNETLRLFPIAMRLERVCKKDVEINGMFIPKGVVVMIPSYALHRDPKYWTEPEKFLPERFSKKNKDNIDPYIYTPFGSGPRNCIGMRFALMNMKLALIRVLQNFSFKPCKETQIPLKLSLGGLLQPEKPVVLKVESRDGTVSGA
# In short: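 CYP3A4 activity: Luciferin-PPXE O-dealkylation, 25uM substrate, 200mM KPO4, RT throughout. Read-out is luciferase luminescence; higher values reflect activation.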
# [12] = target: Cytochrome P450 2D6 (Homo sapiens) (UniProt P10635); test: qHTS Assay for Inhibitors and Substrates of Cytochrome P450 2D6 (AID 891);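 note: luciferin methyl ether substrate demethylated by CYP2D6 with NADPH regeneration; nearly all actives have a fitted effect of over 60% in size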
# In short: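 Luminescent read-out of luciferin formed by 5 nM human CYP2D6 demethylating 30 uM Luciferin-ME EGE (Km level) over 60 min at room temperature after NADPH regeneration addition. Data normalized to full inhibition by 1.43 uM quinidine.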
# [13] = target: Cytochrome P450 2C19 (Homo sapiens) (UniProt P33261); test: qHTS Assay for Inhibitors and Substrates of Cytochrome P450 2C19 (AID 899); note: nearly all actives have a fitted effect of over 60% in size
# Chain of Cytochrome P450 2C19 (Homo sapiens) (P33261 whole entry, looked up): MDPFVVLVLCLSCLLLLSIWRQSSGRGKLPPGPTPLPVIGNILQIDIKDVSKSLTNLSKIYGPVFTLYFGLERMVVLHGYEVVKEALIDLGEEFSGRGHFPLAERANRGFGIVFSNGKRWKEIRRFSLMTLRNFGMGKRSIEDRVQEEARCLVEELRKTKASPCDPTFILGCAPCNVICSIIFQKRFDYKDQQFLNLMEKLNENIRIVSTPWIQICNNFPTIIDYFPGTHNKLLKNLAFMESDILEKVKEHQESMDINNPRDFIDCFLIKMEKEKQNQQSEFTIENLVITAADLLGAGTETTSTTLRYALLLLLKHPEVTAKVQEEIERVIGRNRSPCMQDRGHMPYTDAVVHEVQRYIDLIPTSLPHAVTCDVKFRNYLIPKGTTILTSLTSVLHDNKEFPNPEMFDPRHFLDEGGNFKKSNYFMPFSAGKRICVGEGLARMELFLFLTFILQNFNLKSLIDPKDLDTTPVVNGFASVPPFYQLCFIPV
# In short: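 Human CYP2C19 (5nM) with Luciferin-H EGE at 10uM (its KM) in 50mM KPO4 was preincubated with compound for 10 min at 37C. NADPH regeneration started a 60 min 37C reaction. Luciferin was read by luminescence, normalized to 57uM ketoconazole.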
# [14] = target: DNA dC->dU-editing enzyme APOBEC-3G (Homo sapiens) (UniProt Q9HC16); test: qHTS for inhibitors of Vif-A3G interactions: Validation (AID 588379)
# In short: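 Yellow fluorescence (Ex 488, Em 500-530) of Vif-coexpressing HeLa A3G-eYFP cells, scanned by Acumen cytometer, reports blocked A3G degradation. Cells plated at 700/well overnight at 37 deg C before compound addition, then a further overnight compound incubation at 37 deg C.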
# [15] = target: Rap guanine nucleotide exchange factor 3 (Homo sapiens) (UniProt O95398); test: Counterscreen qHTS for agonist of cAMP-regulated guanine nucleotide exchange factor 3 (EPAC1) (AID 1645889); note: nearly all actives have a fitted effect of over 40% in size; note: potency is the fitted concentration of half-maximal effect
# In short: as §1
# [16] = target: DNA polymerase eta (Homo sapiens) (UniProt Q9Y253); test: qHTS for Inhibitors of Polymerase Eta: Confirmatory Assay for Cherry-picked Compounds (AID 720502); conditions: Pol eta primer extension, TAMRA/BHQ fluorescence, 10 min; note: potency is the fitted concentration of half-maximal effect
# Chain of DNA polymerase eta (Homo sapiens) (Q9Y253 whole entry, looked up): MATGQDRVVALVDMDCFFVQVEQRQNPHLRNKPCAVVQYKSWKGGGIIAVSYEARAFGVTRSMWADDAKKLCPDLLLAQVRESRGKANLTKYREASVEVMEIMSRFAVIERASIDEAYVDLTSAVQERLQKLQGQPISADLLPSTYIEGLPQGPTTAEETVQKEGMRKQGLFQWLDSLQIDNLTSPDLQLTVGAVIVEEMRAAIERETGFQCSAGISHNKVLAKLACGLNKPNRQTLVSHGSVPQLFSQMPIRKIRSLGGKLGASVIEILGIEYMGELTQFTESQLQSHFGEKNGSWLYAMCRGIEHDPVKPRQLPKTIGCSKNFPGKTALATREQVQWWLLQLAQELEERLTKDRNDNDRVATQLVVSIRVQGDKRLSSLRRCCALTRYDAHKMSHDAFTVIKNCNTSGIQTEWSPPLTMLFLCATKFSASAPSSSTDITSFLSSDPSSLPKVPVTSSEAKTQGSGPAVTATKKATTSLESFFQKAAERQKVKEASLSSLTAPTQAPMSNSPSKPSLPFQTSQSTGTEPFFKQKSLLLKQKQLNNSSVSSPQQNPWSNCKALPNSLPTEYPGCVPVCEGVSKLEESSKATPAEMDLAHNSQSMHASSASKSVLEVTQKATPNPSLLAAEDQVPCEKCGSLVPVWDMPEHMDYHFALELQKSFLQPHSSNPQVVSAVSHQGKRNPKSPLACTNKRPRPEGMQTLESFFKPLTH
# In short: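 Readout: TAMRA dequenching, ex 525/em 598 nm, read at 0 and 10 min. Enzyme: 10 nM human Pol eta, preincubated with compound 15 min RT. Substrate: 50 nM final annealed primer/reporter/template duplex.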
structure (smiles),measurement,setting,value
Cc1cc2nc3c(=O)n(Cc4ccccc4)c(=O)[nH]c3nc2cc1N,Potency,[1],3.66 µM (active)
same,activation,[2],"16.2% [at 17.1 µM, percent relative to cAMP agonist control]"
same,Potency,[3],inactive
same,"activity change, negative = inhibition",[4],0.816% [at 30.8 µM]
Cn1cc(-c2cnc3c(NC=O)cc(-c4cccc(C(F)(F)F)c4)cn23)cn1,Potency,[3],inactive
same,Potency,[4],inactive
CCOC(=O)c1ccc(/C=C2/C=C(c3ccccc3)N(c3ccc(Cl)c(C(=O)O)c3)C2=O)cc1,Potency,[2],100 µM (active)
same,Potency,[4],inactive
COC(=O)C(C)Sc1nc2ccsc2c(=O)n1Cc1ccccc1 (stereo not drawn),Potency,[3],26.9 µM (active)
same,Potency,[4],inactive
COc1cc2cc(Oc3ccc4ccc(=O)oc4c3)c(=O)oc2cc1O,Potency,[5],2 µM (active)
same,Potency,[6],> 46 µM
same,Potency,[7],> 46 µM
same,Potency,[8],inactive
same,Potency,[9],inactive
same,Potency,[10],inactive
same,outcome,[11],inactive
same,Potency,[12],inactive
same,Potency,[13],inactive
same,outcome,[14],inactive
same,activation,[2],"1.41% [at 17.1 µM, percent relative to cAMP agonist control]"
same,Potency,[3],inactive
same,"activity change, negative = inhibition",[4],-3.83% [at 30.8 µM]
COC(=O)c1ccc(COc2ccc(/C=C(\C#N)c3nc4ccccc4[nH]3)cc2OC)o1,Potency,[3],inactive
same,Potency,[4],inactive
CCN(CC)CCCC(C)n1c2nc(=O)[nH]c(=O)c-2nc2cc(Cl)ccc21 (stereo not drawn),Potency,[2],100 µM (active)
same,Potency,[15],63.1 µM (active)
CC1(Cc2cc(Cl)ccc2C(F)(F)F)C(=O)Nc2c(Cl)cccc21 (stereo not drawn),Potency,[2],inactive
same,Potency,[3],30.1 µM (active)
same,Potency,[15],inactive
COc1ccc(O)c(C(c2c(C)[nH][nH]c2=O)c2c(C)[nH][nH]c2=O)c1,Potency,[3],75.7 µM (active)
same,Potency,[4],inactive
CCOc1ccccc1CN(CCc1ccc2c(c1)OCO2)Cc1ccccn1,activation,[2],"11.2% [at 17.1 µM, percent relative to cAMP agonist control]"
same,"activity change, negative = inhibition",[4],2.25% [at 30.8 µM]
CC(=O)OCCn1c2nc(=O)[nH]c(=O)c-2nc2cc(C)c(C)cc21,Potency,[1],0.919 µM (active)
same,Potency,[2],100 µM (active)
same,Potency,[4],100 µM (active)
O=C(N/N=C/c1ccc(OC(=O)c2ccccc2Cl)cc1)c1cc(O)cc(O)c1,Potency,[3],inactive
same,Potency,[4],inactive
Cc1cc(N(C)C)c(C)cc1/C=C/c1ccnc2ccccc12,Potency,[3],inactive
N#Cc1ccc(CSc2nc(N)cc(N)n2)cc1,Potency,[2],112 µM (active)
same,Potency,[4],inactive
same,Potency,[15],inactive
COCCn1c(-c2ccc(OC)cc2)c(-c2ccc(OC)cc2)oc1=O,Potency,[3],inactive
same,Potency,[4],inactive
Cc1cc(Br)cn2c(Cc3ccsc3)c(-c3ccco3)nc12,activation,[2],"5.83% [at 17.1 µM, percent relative to cAMP agonist control]"
same,Potency,[3],inactive
same,"activity change, negative = inhibition",[4],4.94% [at 30.8 µM]
same,activation,[15],27.6% [at 30.8 µM]
CC(=O)N1CCc2nc3sc(C(=O)c4ccc(F)cc4)c(N)c3c(C(F)(F)F)c2C1,Potency,[1],inactive
same,Potency,[2],inactive
same,Potency,[3],inactive
same,Potency,[4],inactive
NC(N)=N/N=C/c1ccc(OCc2ccc(Cl)cc2Cl)cc1,activation,[2],"3.24% [at 17.1 µM, percent relative to cAMP agonist control]"
same,Potency,[3],inactive
same,"activity change, negative = inhibition",[4],10.5% [at 30.8 µM]
same,activation,[15],27.4% [at 30.8 µM]
CN(C)/C=C1\C=C2C(=O)c3ccccc3N2C1=O,Potency,[2],5.01 µM (active)
same,Potency,[15],10 µM (active)
OCc1ccc(-c2ccccc2)c(-c2ccccc2)c1,Potency,[3],inactive
same,Potency,[4],inactive
Nc1ccc(CSc2ccc(Cl)cc2)c(Cl)c1,Potency,[3],21.3 µM (active)
same,Potency,[4],inactive
CCN(CC)C1=CC2=CC(=C(C#N)C#N)CCC2CC1 (stereo not drawn),Potency,[1],inactive
same,Potency,[2],112 µM (active)
same,Potency,[4],inactive
same,Potency,[15],25.1 µM (active)
Cc1cccc(C)c1NC(=O)CN1C(=O)S/C(=C\c2cccn2-c2cccc(C(=O)O)c2)C1=O,Potency,[2],100 µM (active)
same,Potency,[4],inactive
same,Potency,[15],inactive
O=[N+]([O-])c1ccc(NS(=O)(=O)c2ccccc2)c(Cl)c1,Potency,[2],inactive
same,Potency,[3],inactive
same,Potency,[4],inactive
same,Potency,[15],inactive
CCCCN(C)C1=CC2=CC(=C(C#N)C#N)CCC2CC1 (stereo not drawn),Potency,[1],inactive
same,Potency,[2],126 µM (active)
same,Potency,[15],39.8 µM (active)
COc1cccc(/C=N/Nc2ccc(S(=O)(=O)Nc3ccccc3C(=O)O)cc2[N+](=O)[O-])c1O,Potency,[16],67.5 µM (active)
same,activation,[2],"3.64% [at 17.1 µM, percent relative to cAMP agonist control]"
same,Potency,[3],inactive
same,"activity change, negative = inhibition",[4],-5.08% [at 30.8 µM]
same,activation,[15],20% [at 30.8 µM]
CC1CCN(c2ccc3c(c2)S(=O)(=O)c2cccc(C(=O)NC[C@@H]4CCCO4)c2C3=O)CC1,Potency,[3],inactive
same,Potency,[4],inactive
COc1ccc(-c2nc3ccccc3nc2-c2ccccc2)cc1OC,Potency,[4],inactive
CCC(=O)N(CCC(c1ccccc1)c1ccco1)Cc1cccs1 (stereo not drawn),Potency,[4],inactive
COc1cccc(Cn2c(=O)c3ccccc3n3nc(C)cc23)c1,Potency,[3],inactive
same,Potency,[4],inactive
